Measured values taken from the supplement of paper PMC9177965.
Values joined by “and” are separate entries in the source; they are usually repeats but may differ in a detail not shown here. Equal entries are not always repeated.

The compounds below were run on HT29 RNF43 G659fs (RNF43 659mut, CRISPR-edited) (assay: cell viability activity relative to DMSO (negative = inhibition); higher = more viable cells (less growth inhibition)). Conditions: 5 µM; 96 h.
Description: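 Broad Repurposing Library primary screen at a single dose of 5 uM. HT29 sg-Ctrl and HT29 RNF43 G659fs CRISPR-edited isogenic cells were seeded at 2500 cells/well in 384-well plates in duplicate and treated for 96 h. Viability was read by CellTiter-Glo and reported as % activity relative to DMSO, with MG132 as the positive control (negative = growth inhibition).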

Row | SMILES | cell viability activity
1 | Cn1c(COP(=O)(NCCBr)NCCBr)cnc1[N+](=O)[O-] | -53.2%
2 | CC(=O)O[C@H]1C[C@H](O[C@H]2[C@@H](O)C[C@H](O[C@H]3[C@@H](O)C[C@H](O[C@H]4CC[C@@]5(C)[C@H](CC[C@@H]6[C@@H]5C[C@@H](O)[C@]5(C)[C@@H](C7=CC(=O)OC7)CC[C@]65O)C4)O[C@@H]3C)O[C@@H]2C)O[C@H](C)[C@H]1O[C@@H]1O[C@H](CO)[C@@H](O)[C@H](O)[C@H]1O | -89.7%
3 | CCNC(=O)C[C@@H]1N=C(c2ccc(Cl)cc2)c2cc(OC)ccc2-n2c(C)nnc21 | -56.9%
4 | C/C(=C\c1csc(C)n1)[C@@H]1C[C@@H]2O[C@]2(C)CCC[C@H](C)[C@H](O)[C@@H](C)C(=O)C(C)(C)[C@@H](O)CC(=O)O1 | -51.7%
5 | C[C@@H]1O[C@@H](O[C@H]2C[C@@H](O)[C@]3(CO)[C@H]4[C@H](O)C[C@]5(C)[C@@H](C6=CC(=O)OC6)CC[C@]5(O)[C@@H]4CC[C@]3(O)C2)[C@H](O)[C@H](O)[C@H]1O | -90.4% and -90%
6 | CC[C@@H](C(=O)[C@@H](C)[C@@H](O)[C@H](C)[C@@H]1O[C@@H]([C@@H](CC)C(=O)O)CC[C@@H]1C)[C@H]1O[C@]2(C=C[C@@H](O)[C@]3(CC[C@@](C)([C@H]4CC[C@](O)(CC)[C@H](C)O4)O3)O2)[C@H](C)C[C@@H]1C | -79.3%
7 | O=Cc1cn(Cc2ccc(Cl)cc2)c2ccccc12 | -38.7%
8 | COC(=O)NC(=S)Nc1ccccc1NC(=S)NC(=O)OC | -31.4%
9 | Oc1cccc2cccnc12 | -48.9%
10 | CC[C@@]1(O)C(=O)OCc2c1cc1n(c2=O)Cc2cc3ccccc3nc2-1 | -94%
11 | C[C@]12CC[C@H]3[C@@H](CC[C@]4(O)C[C@@H](O)CC[C@]34C=O)[C@@]1(O)CC[C@@H]2C1=CC(=O)OC1 | -81.8%
12 | Cc1sc2c(c1C)C(c1ccc(Cl)cc1)=N[C@@H](CC(=O)Nc1ccc(O)cc1)c1nnc(C)n1-2 | -56.2%
13 | C[C@H]1CCC/C=C/[C@@H]2C[C@H](O)C[C@H]2[C@H](O)/C=C/C(=O)O1 | -99.3% and -97.5%
14 | CCN(CC)CCO[C@H]1CC[C@@]2(C)C(=CC[C@@H]3[C@@H]2CC[C@]2(C)C(=O)CC[C@@H]32)C1 | -67.5%
15 | C[C@@]1(CO)[C@H](O)CC[C@@]2(C)[C@H]1CC[C@H]1C[C@@H]3C[C@@]12CC[C@]3(O)CO | -31.8%
16 | Clc1cccc(SC2CCNCC2)n1 | -56.2%
17 | COc1cc([C@@H]2c3cc4c(cc3[C@H](O)[C@H]3COC(=O)[C@H]23)OCO4)cc(OC)c1OC | -59.9%
18 | C[C@@H]1O[C@@H](O[C@@H]2C=C3CC[C@@H]4[C@H](CC[C@]5(C)[C@@H](c6ccc(=O)oc6)CC[C@]45O)[C@@]3(C)CC2)[C@H](O)[C@H](O)[C@H]1O | -81.8%
19 | O=[N+]([O-])C=Cc1ccc2c(c1)OCO2 | -25.8%
20 | CC[C@@H]1/C=C/C=C/C[C@H](C)[C@H](O)[C@](C)(O)C(=O)[C@H](C)[C@@H](O)[C@H](C)C(=O)[C@H](C)[C@@H](O)[C@H](C)/C=C/C(=O)O[C@H]2[C@@H](C)[C@@H](CC1)O[C@@]1(CC[C@@H](C)[C@@H](C[C@H](C)O)O1)[C@@H]2C | -38.4%

Row | SMILES | cell viability activity
21 | CO[C@H]1C[C@H](O[C@H]2CC[C@@]3(C)[C@H](CC[C@@H]4[C@@H]3CC[C@]3(C)[C@@H](C5=CC(=O)OC5)[C@@H](OC(C)=O)C[C@]43O)C2)O[C@@H](C)[C@@H]1O | -84.3%
22 | CC(=O)O[C@@]12CO[C@@H]1C[C@H](O)[C@@]1(C)C(=O)[C@H](O)C3=C(C)[C@@H](O)C[C@@](O)([C@@H](OC(=O)c4ccccc4)[C@H]21)C3(C)C | -37.1%
23 | C=C(C)[C@H]1Cc2c(ccc3c2O[C@@H]2COc4cc(OC)c(OC)cc4[C@@H]2C3=O)O1 | -61.5%
24 | Cc1sc2c(c1C)C(c1ccc(Cl)cc1)=N[C@@H](CC(=O)OC(C)(C)C)c1nnc(C)n1-2 | -60.2%
25 | C/C1=C/C[C@@H](/C(C)=C/c2csc(C)n2)OC(=O)C[C@H](O)C(C)(C)C(=O)[C@H](C)[C@@H](O)[C@@H](C)CCC1 | -63.7%
26 | c1ccc2c(c1)[I+]c1ccccc1-2 | -61.9%
27 | CC[C@H]1CN2CCc3cc(OC)c(OC)cc3[C@@H]2C[C@@H]1C[C@H]1NCCc2cc(OC)c(OC)cc21 | -93.8% and -97.5%
28 | COc1cc2cc(c1Cl)N(C)C(=O)C[C@H](OC(=O)C(C)C)[C@]1(C)O[C@@H]1[C@H](C)[C@@H]1C[C@@](O)(NC(=O)O1)[C@H](OC)/C=C/C=C(\C)C2 | -66.8%
29 | COC(=O)C[C@](O)(CCC(C)(C)O)C(=O)O[C@@H]1C(OC)=C[C@]23CCCN2CCc2cc4c(cc2[C@H]13)OCO4 | -89.5%
30 | NC(=O)c1cn([C@@H]2O[C@H](CO)[C@@H](O)[C@H]2O)c2ncnc(N)c12 | -95.1%
31 | COc1cc2c(c(OC)c1OC)-c1ccc(OC)c(=O)cc1[C@@H](NC(C)=O)CC2 | -55.9% and -56.4%
32 | CN1CCN(c2cccc3[nH]c(=O)oc23)CC1 | -64.6%
33 | N#Cc1cn([C@@H]2O[C@H](CO)[C@@H](O)[C@H]2O)c2ncnc(N)c12 | -94.2%
34 | O=C(C[C@H]1NCCC[C@@H]1O)Cn1cnc2cc(Br)c(Cl)cc2c1=O | -91.6%
35 | C[C@]12CC[C@H](O)C[C@H]1CC[C@@H]1[C@@H]2C[C@@H](O)[C@]2(C)[C@@H](C3=CC(=O)OC3)CC[C@]12O | -78.8%
36 | CC(C)[C@]12O[C@H]1[C@@H]1O[C@]13[C@]1(O[C@H]1C[C@H]1C4=C(CC[C@@]13C)C(=O)OC4)[C@@H]2O | -90.2% and -88.7%
37 | C[C@]12O[C@H](C[C@]1(O)CO)n1c3ccccc3c3c4c(c5c6ccccc6n2c5c31)CNC4=O | -88.5%
38 | CC1CC(C)C(=O)C(C(O)CC2CC(=O)NC(=O)C2)C1 (stereo not given) | -82.5%
39 | CN(C)C(=S)SSC(=S)N(C)C | -72.8%
40 | O=C1C=C2C=C[C@@H]3C[C@@]2(O1)[C@H]1CCCCN31 | -29.8%
